From PubChem BioAssay AID1851 (National Center for Advancing Translational Sciences (NCATS), 2009)
Out of some 16,000 compounds screened, about 5,800 (36%) were called active. Another 23% or so got no clear call; they are omitted. The call rests on the fitted dose curve; in most records, active means well fitted curve in the direction sought with a large enough effect; inconclusive means small, poorly fitted or top-dose-only effect, or effect the other way; inactive means no such curve, though single readings can be large or run the other way. This is one part of the list. Numbered stars: 1 amine (or outer) side, 2 acyl side, 3 side chain; on linkers, the order of the positions; unused ones are H or OH. Bridge positions count the residues as written; N and C are the ends. Square brackets hold non-standard residues; d marks the D form. Peptide text beside a SMILES is read from it. I, II: the chains in the order shown. Actinocin(9to1) = Cc1c2oc3c(C)ccc(C(=O)[*:1])c3nc-2c(C(=O)[*:2])c(N)c1=O; aThr = C[C@H](O)[C@H](N)C(=O)O; NMeV = CN[C@H](C(=O)O)C(C)C; Sar = CNCC(=O)O

biological target: Cytochrome P450 2C19 (Homo sapiens) (UniProt P33261); assay: Cytochrome panel assay with activity outcomes; conditions: recombinant CYP, pro-luciferin dealkylation, luminescence, p450-cyp2c19; series mostly up to 57.1 µM
Sequence (P33261 whole entry, looked up): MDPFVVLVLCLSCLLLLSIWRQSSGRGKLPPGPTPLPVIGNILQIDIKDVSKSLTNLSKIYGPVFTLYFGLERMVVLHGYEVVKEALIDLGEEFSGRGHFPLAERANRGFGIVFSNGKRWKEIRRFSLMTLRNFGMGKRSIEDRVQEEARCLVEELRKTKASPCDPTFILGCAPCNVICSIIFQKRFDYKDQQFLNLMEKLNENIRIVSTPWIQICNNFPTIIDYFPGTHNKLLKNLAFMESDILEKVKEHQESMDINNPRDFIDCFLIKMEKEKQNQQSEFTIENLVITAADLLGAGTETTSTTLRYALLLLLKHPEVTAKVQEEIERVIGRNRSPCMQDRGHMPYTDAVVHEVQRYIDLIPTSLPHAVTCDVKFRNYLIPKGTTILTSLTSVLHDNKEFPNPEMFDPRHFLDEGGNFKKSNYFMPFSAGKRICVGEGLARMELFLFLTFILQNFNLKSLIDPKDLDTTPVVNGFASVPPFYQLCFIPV
On the % scale 0 is the no-effect control and ±100 the full control effect.

SMILES	AC50	activity, negative = inhibition
CNCCC=C1c2ccccc2C=Cc2ccccc21	inactive	–
Cc1cc(OCc2nc(N)nc(N)c2-c2ccc(Cl)c(Cl)c2)ccc1[N+](=O)[O-]	3.16 µM (active)	–
CCC(C)c1ccc(Nc2ncccc2C#N)cc1 (stereo unspecified)	4.47 µM (active)	–
CCn1c(=O)[nH]c2ccccc21	inactive	–
Cc1ccc(-n2[nH]c(C)c(C=Nc3ccc4[nH]c(=O)[nH]c4c3)c2=O)cc1C	inactive	–
COc1ccc(NC(=O)N2CCC3(CC2)CCN(S(C)(=O)=O)CC3)cc1	3.16 µM (active)	–
OC[C@@H](O)CN1CCN(c2ccccc2)CC1	inactive	–
Cc1cccc(CNc2cc(-c3ccccc3Cl)ncn2)c1	10 µM (active)	–
O=C(c1ccc(COc2ccc(F)cc2)o1)n1cccn1	3.55 µM (active)	–
COc1cc(-c2nnc(SC/C=C/c3ccccc3)n2N)cc(OC)c1OC	15.8 µM (active)	–
CN(C)CCN(Cc1cccs1)c1ccccn1	inactive	–
CC(=O)N1c2c(cc(Br)cc2S(=O)(=O)NCC2COc3ccccc3O2)CC1C (stereo unspecified)	3.16 µM (active)	–
COc1ccc(/C(C#N)=C/c2c(-c3ccc(Cl)cc3)nc3c(C)cccn23)cc1	3.16 µM (active)	–
O=[N+]([O-])c1ccc(N2CCCC2)cc1N1CCCC1	4.47 µM (active)	–
CC(C)(Oc1ccc([C@@H]2CC2(Cl)Cl)cc1)C(=O)O	inactive	–
Nc1nnc(C(c2ccccc2)c2ccccc2)s1	22.4 µM (active)	–
CCOC(=O)c1oc2ccccc2c1NC(=O)c1ccc2c(c1)OCO2	2.82 µM (active)	–
CCCSC1=C(C#N)C(c2cccnc2)C(C(=O)OCC)=C(c2ccccc2)N1 (stereo unspecified)	14.1 µM (active)	–
O[C@@H](C1=C/C(=C\c2ccncc2)c2ccccc21)c1ccncc1	0.158 µM (active)	–
COc1ccc(C(=O)NCCCN2CCOCC2)cc1OC	inactive	–
CC(C)NC[C@H](O)c1cc(O)cc(O)c1	inactive	–

SMILES	AC50	activity, negative = inhibition
CCCCc1ccc(NC(=S)NCc2cccs2)cc1	3.55 µM (active)	–
CC1(C)CCCN(C(=O)c2coc(=O)c(Br)c2)C1	inactive	–
NC(N)=NC(N)=Nc1ccccc1	25.1 µM (active)	–
CCOC(=O)C1CCCN(C(=O)CCCOc2cc(=O)n(C)c3ccccc23)C1 (stereo unspecified)	6.31 µM (active)	–
COc1ccccc1CN1CC2(CCN(C(=O)c3ccncc3)CC2)C1	inactive	–
CCOC(=O)N/N=C1/C[C@@H](O)[C@@H](O)[C@@H]2[C@@H]3C(=O)N([C@@H](C)c4ccccc4)C(=O)[C@H]3CC[C@@H]12	–	-0.98% [at 11.4 µM] (inactive)
CC(C)c1ccc2nc3sc(C(=O)N4CCc5ccccc5C4)c(N)c3cc2c1	3.55 µM (active)	–
CC(C)CCNC(=O)C12CN(Cc3ccccc3)CC1C(c1cccc([N+](=O)[O-])c1)=NO2 (stereo unspecified)	3.55 µM (active)	–
O=C(/C=C/c1ccccc1)N1CCN(Cc2nc3ccccc3c(=O)[nH]2)CC1	22.4 µM (active)	–
Cc1c2oc3c(C)ccc(C(=O)N[C@@H]4C(=O)N[C@@H](C(C)C)C(=O)N5CCC[C@@H]5C(=O)N(C)CC(=O)N(C)[C@@H](C(C)C)C(=O)O[C@H]4C)c3nc-2c(C(=O)N[C@@H]2C(=O)N[C@@H](C(C)C)C(=O)N3CCC[C@@H]3C(=O)N(C)CC(=O)N(C)[C@@H](C(C)C)C(=O)O[C@H]2C)c(N)c1=O (I: [aThr]V[dP][Sar][NMeV] / II: [aThr]V[dP][Sar][NMeV]; ester I:1-I:C, II:1-II:C; linker I:N-II:N via Actinocin(9to1))	inactive	–
O=C(CCN1CCN(c2ccccc2F)CC1)Nc1ccccc1F	4.47 µM (active)	–
COc1ccccc1CNc1ccnc(-c2ccccc2Cl)n1	1.58 µM (active)	–
COc1ccc2c(c1)C(=NN)c1cc(OC)ccc1-2	8.91 µM (active)	–
O=S(=O)(c1ccccc1)N1CCC[C@@]2(CCN(c3cccc(-c4ccccc4)c3)C2)C1	inactive	–
COC(=O)CCCC(=O)O	–	37.5% [at 11.4 µM] (inactive)
Cn1cc(-c2nc3cncnc3n(C3CC3)c2=O)c2ccccc21	inactive	–
CN(C)c1ccc(-c2cc(Nc3ccc(F)cc3)ncn2)cc1	2 µM (active)	–
COc1ccc(-c2nc3cnc(N4CCN(C)CC4)nc3n(Cc3ccc(F)cc3)c2=O)cc1	inactive	–
COc1ccc(CNC(=O)/C=C/c2ccc(OCCCF)cc2)cc1	inactive	–
COc1ccccc1CNc1ccnc(-c2ccc3c(c2)OCO3)n1	3.16 µM (active)	–
CC(C)(C)C(=O)Nc1ccnc(-c2cccnc2)n1	2.24 µM (active)	–

SMILES	AC50	activity, negative = inhibition
O=C(c1cc(C(F)(F)F)cc(C(F)(F)F)c1)N1CCC[C@@]2(CCN(c3ccccn3)C2)C1	inactive	–
Cc1ccc(C(=O)NC(=S)Nc2cc(-c3nc4ccccc4s3)ccc2C)cc1	inactive	–
N=c1sccn1CC(=O)Nc1cccc(Oc2ccccc2)c1	15.8 µM (active)	–
O=C(Nc1cccc2ccccc12)/C(=C/c1ccc([N+](=O)[O-])cc1)NC(=O)c1ccccc1	7.94 µM (active)	–
CN(C)Cc1cc(Cl)c(O)c(CN(C)C)c1	–	2.46% [at 11.4 µM] (inactive)
CON1C(=O)C(=O)N(OC)C(C)(C)C1C (stereo unspecified)	inactive	–
COCCNC(=O)c1onc(CSc2cccc(Cl)c2)c1C(=O)O	inactive	–
CCN(c1ccccc1)S(=O)(=O)c1ccc(NC(=S)NC(=O)c2cccs2)cc1	3.98 µM (active)	–
Cc1ccc(C)c(S(=O)(=O)NCc2ccc(C(=O)N3CCC(Cc4ccccc4)CC3)cc2)c1	4.47 µM (active)	–
C=CCSc1nc(NC)c2sccc2n1	14.1 µM (active)	–
COc1ccc2c3c([nH]c2c1)[C@@H]1C[C@@H]2[C@@H](C[C@H](O)[C@H](OC)[C@H]2C(=O)O)CN1CC3	inactive	–
O=C(CCNc1cccc(Cl)c1)c1cccs1	3.98 µM (active)	–
COc1cc2c(cc1NC(=O)Nc1ccccc1)oc1ccccc12	3.55 µM (active)	–
CC(C)(C)c1cc2cccnc2n1Cc1ccccc1	10 µM (active)	–
Cc1c(C(=O)Nc2cccc(C(F)(F)F)c2)oc2ccc(S(=O)(=O)N3CCOCC3)cc12	7.94 µM (active)	–
O=C(O)CCC(=O)N1CCc2cc(S(=O)(=O)N3CCCCC3)ccc21	inactive	–
Cc1nc2ccccn2c1/C(O)=C1\C(=O)C(=O)N(CCCn2ccnc2)C1c1ccncc1 (stereo unspecified)	inactive	–
N[C@@H](Cc1ccnnc1)C(=O)O	–	35.8% [at 11.4 µM] (inactive)
CS(=O)(=O)N1CCC2(CCCN(C(=O)Nc3cccc(F)c3)C2)CC1	inactive	–
